These results are taken from PubChem BioAssay (NCATS).

A number with no mark means an inactive call. Records with an inconclusive call do not appear. The source made the active and inactive calls. The call rests on the fitted dose curve; in most records, active means well fitted curve in the direction sought with a large enough effect; inconclusive means small, poorly fitted or top-dose-only effect, or another doubt; inactive means no such curve, though single readings can be large; an effect the other way counts as inactive or inconclusive.

A short description of assay [1]: Primary qHTS for inhibitors of nuclear receptor binding SET domain protein 2 (NSD2) in an RCH-ACV wild type WT cells (2C) (AID 1645877). Further: nearly all actives have a fitted effect of over 70% in size. Further: potency means the concentration at half of the fitted maximal effect. On activity change, negative = cell killing: on the % scale 0 is the no-effect control and ±100 the full control effect. On the technique in general: Quantitative high-throughput screening tests each substance at several concentrations.
The target in assay [2] is Glutathione peroxidase 1 (Homo sapiens) (UniProt P07203). As to the kind of experiment: Primary qHTS Assay for Inhibitors of Recombinant Selenoprotein Glutathione Peroxidase 1 (GPX1) (AID 1845191). Further: nearly all actives have a fitted effect of over 65% in size. Further: potency means the concentration at half of the fitted maximal effect. On activity, negative = inhibition: on the % scale 0 is the no-effect control and ±100 the full control effect. Summed up:
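10 nM GPX1 + cpd, 30 min RT; start w/ 1 mM GSH, 0.5 mM cumene hydroperoxide, 0.5 mM NADPH, 100 nM GR, 0.01% BSA; buffer 50 mM Tris-HCl pH 7.5, 2 mM EDTA, 150 mM NaCl; Fl 340/450, 0 & 15 min.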

In assay [3] the target is Phospholipid hydroperoxide glutathione peroxidase GPX4 (Homo sapiens) (UniProt P36969). As to the kind of experiment: Primary qHTS Assay for Inhibitors of Recombinant Selenoprotein Glutathione Peroxidase 4 (GPX4) (AID 1845192). Further: nearly all actives have a fitted effect of over 65% in size. Further: potency means the concentration at half of the fitted maximal effect. On activity change, negative = inhibition: series mostly up to about 50 µM; on the % scale 0 is the no-effect control and ±100 the full control effect. Put shortly:
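NADPH consumption, followed by fluorescence at 340/450 nm between 0 and 15 min, reports GPX4 activity via coupled glutathione reductase (100 nM). Enzyme 200 nM was pre-exposed to compound 30 min; 0.5 mM cumene hydroperoxide and 1 mM GSH served as substrates.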

The target of assay [4] is Luciferin 4-monooxygenase (Photinus pyralis) (UniProt P08659). Description: Primary firefly luciferase (FLuc) qHTS assay for identification of artifact compounds. (AID 1845220). Further: nearly all actives have a fitted effect of over 60% in size.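 On activity change, negative = inhibition: series mostly up to about 54 µM; plate controls were DMSO vehicle for no effect and no enzyme for full effect.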 Summed up:
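Compounds sat 15 min at room temperature with 10 uM luciferin and 10 uM ATP (pH 7.6 Tris acetate). Firefly luciferase (10 nM final) was then added, and luminescence was read 5 min later. Data normalized to no-enzyme and DMSO controls were Hill-fitted.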

The nature of assay [5]: Primary fluorescence-based thiol-reactive (MSTI) qHTS assay for identification of artifact compounds. (AID 1845221). Further: nearly all actives have a fitted effect of over 65% in size. Further: potency means the concentration at half of the fitted maximal effect.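 On activity change, negative = thiol reactive: series mostly up to about 54 µM; thiol-reactive compounds lower the probe fluorescence signal.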 Summed up: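 Reactivity toward the thiol probe MSTI (4 uM) is scored by fluorescence at Ex/Em 525/598 nm after 1 h at room temperature. Acetyl-MSTI and MSTI define the activity scale.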
Assay [6] deals with Nanoluciferase (engineered Oplophorus gracilirostris luciferase). Description: Primary Nanoluciferase (NLuc) qHTS assay for identification of artifact compounds. (AID 1845222).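 Further: series mostly up to about 54 µM; 0% = DMSO and -100% = no enzyme.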 Put shortly:
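Luminescence from secreted NLuc (filtered, 1:55-diluted S16 cell medium) read 5 min after Nano-Glo substrate; compounds preincubated 15 min, RT. Hill fits of inhibition normalized to DMSO and no-enzyme.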

The nature of assay [7]: Primary redox qHTS assay for identification of artifact compounds. (AID 1845223).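 Further: 0% = DMSO and 100% = reference compound.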 Put shortly:
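Amplex Red (25 uM) and HRP (250 mU/mL) in HBSS, with compounds for 15 min, then 250 uM DTT for 30 min, room temperature, dark. Fluorescence 525/598 nm read; normalized to DMSO and 10 uM DA3003; Hill fit.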

Sequence of Glutathione peroxidase 1 (Homo sapiens) (P07203 whole entry, looked up): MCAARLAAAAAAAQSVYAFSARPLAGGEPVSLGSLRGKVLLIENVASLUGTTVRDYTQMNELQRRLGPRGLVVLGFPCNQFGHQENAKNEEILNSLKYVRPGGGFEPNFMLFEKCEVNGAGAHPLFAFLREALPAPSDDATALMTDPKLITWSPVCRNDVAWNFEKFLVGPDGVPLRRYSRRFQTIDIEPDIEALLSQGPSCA
Sequence of Phospholipid hydroperoxide glutathione peroxidase GPX4 (Homo sapiens) (P36969 whole entry, looked up): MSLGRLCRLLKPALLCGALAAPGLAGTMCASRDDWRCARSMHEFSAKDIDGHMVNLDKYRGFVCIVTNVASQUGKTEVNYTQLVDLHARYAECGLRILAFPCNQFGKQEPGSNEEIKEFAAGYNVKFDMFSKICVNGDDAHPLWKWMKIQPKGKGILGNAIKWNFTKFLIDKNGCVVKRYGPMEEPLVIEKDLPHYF

For the compound `N#C[C@@H]1C[C@H](F)CN1C(=O)CNC1[C@H]2CN(C(=O)c3ccc(F)cc3)C[C@@H]12` (stereo partly specified), the Potency entry in assay [1], in assay [2], in assay [3], in assay [4], in assay [5] and in assay [6] was “inactive” in each case. For the same compound, the Potency result in assay [7] was “inactive”.

Take `O=C(O[C@H]1[C@@H]2C[C@@H]3OC[C@](O)([C@@H]1Cl)[C@H]2C(O[C@@H]1O[C@H](CO)[C@@H](O)[C@H](O)[C@H]1O)O3)c1ccc(O)c(O)c1` (stereo partly specified): the Potency entry in assay [1], in assay [2], in assay [3], in assay [4], in assay [6] and in assay [7] was “inactive” in each case. For the same compound, the Potency in assay [5] was 1.46 µM (active).

Turning to `CC(=O)O[C@@H]1[C@@H](CO)O[C@@](CO)(O[C@H]2O[C@H](COC(=O)/C=C/c3ccccc3)[C@@H](O)[C@H](O)[C@H]2O)[C@H]1O`, the Potency entry in assay [1], in assay [2], in assay [3], in assay [4], in assay [6] and in assay [7] was “inactive” each time. For the same compound, the Potency in assay [5] is 4.62 µM (active).

On to `O=C(CC(c1ccccc1)c1ccccc1)N1CCN(C(c2ccccc2)c2ccccc2)CC1`, for which, in assay [1], the Potency was 8.17 µM (active). Further, the Potency result in assay [2], in assay [3], in assay [4], in assay [5], in assay [6] and in assay [7] was “inactive” throughout.

Turning to `COc1cc2ncnc(N3CCC(Oc4cnc5ccccc5n4)C3)c2cc1OC` (stereo unspecified), the Potency in assay [1] is 0.145 µM (active). The Potency entry in assay [2], in assay [3], in assay [4], in assay [5], in assay [6] and in assay [7] was “inactive” in each case.

For the compound `CN1CCC(Nc2nc(Nc3ccc(Oc4ccccc4)cc3)c3c(=O)[nH]cc(Br)c3n2)CC1`, in assay [1], the Potency is 0.916 µM (active). The Potency entry in assay [2], in assay [3], in assay [4], in assay [5], in assay [6] and in assay [7] was “inactive” throughout.

In the case of `CC(=O)NC1=NN(C(C)=O)C(C)(c2ccccc2)S1` (stereo unspecified), the Potency in assay [1] is 4.09 µM (active). Further, the Potency result in assay [2], in assay [3], in assay [4], in assay [5], in assay [6] and in assay [7] was “inactive” each time.

For `Cn1cc(-c2ccc3nnc(Sc4ccc5nn(C)cc5c4)n3n2)cn1`, the Potency entry in assay [1], in assay [2], in assay [3], in assay [4], in assay [5] and in assay [6] was “inactive” throughout. Further, in assay [7], the Potency entry was “inactive”.

As to `CC(C)[C@H]1CC[C@@]2(O)COC(=O)[C@H]2[C@@H]1/C=C(\CO)C(=O)O`, the Potency result in assay [1], in assay [2], in assay [3], in assay [4], in assay [5] and in assay [6] was “inactive” each time. In addition, the Potency result in assay [7] was “inactive”.

As for `CCCOc1ccc(-c2nc(OC)c3ccccc3n2)cc1`, the Potency entry in assay [1], in assay [2], in assay [3], in assay [4], in assay [5] and in assay [6] was “inactive” each time. For the same compound, the Potency result in assay [7] is “inactive”.

Regarding `CC(C)C[C@H](CC(=O)NO)C(=O)N[C@H](C(=O)N[C@@H](C)C(=O)NCCN)C(C)(C)C`, the activity change, negative = cell killing in assay [1] is -8.71% [at 9.23 µM]. Also, the activity, negative = inhibition in assay [2] is -2.8% [at 9.52 µM]; in assay [6], 2.44% [at 11.6 µM]. Moreover, the figures for the activity change, negative = inhibition in assay [3] and in assay [4] were -8.26% [at 9.73 µM] and -1.85% [at 11.6 µM], respectively. In addition, the activity change, negative = thiol reactive in assay [5] is 1.54% [at 11.5 µM]. In addition, the redox activity (% of DA3003) in assay [7] is 0.177% [at 11.5 µM].

For `Cc1ccccc1CN1C2=NCCN2C(=O)C2=C1CCN(Cc1ccccc1)C2`, the Potency result in assay [1], in assay [2], in assay [3], in assay [4], in assay [5] and in assay [6] was “inactive” each time. Moreover, the Potency result in assay [7] is “inactive”.

As for `CC1(C)CC[C@]2(C(=O)O[C@@H]3O[C@H](CO)[C@@H](O)[C@H](O)[C@H]3O)CC[C@]3(C)C(=CCC4[C@@]5(C)C[C@@H](O)[C@H](O)C(C)(C)C5[C@H](O)C[C@]43C)[C@@H]2[C@@H]1O` (stereo partly specified), the Potency entry in assay [1], in assay [2], in assay [3], in assay [4], in assay [5] and in assay [6] was “inactive” in each case. In addition, the Potency result in assay [7] is “inactive”.

Turning to `Cn1c(=O)n(-c2ccc(C(C)(C)C#N)cc2)c2c3cc(C#Cc4cccnc4)ccc3ncc21`, in assay [1], the Potency was 0.0142 µM (active). For the same compound, the Potency entry in assay [2], in assay [3], in assay [4], in assay [5], in assay [6] and in assay [7] was “inactive” throughout.

On to `CC1CCC2C(C(=O)O)=COC(O[C@@H]3O[C@H](CO)[C@@H](O)[C@H](O)[C@H]3O)C12` (stereo partly specified), for which the Potency result in assay [1], in assay [2], in assay [3], in assay [4], in assay [6] and in assay [7] was “inactive” each time. The Potency in assay [5] is 5.85 µM (active).

As for `C=C1C[C@]23C[C@H]1[C@@H](O)C[C@H]2[C@@]12C=C[C@H](O)[C@@](C)(C(=O)O1)[C@H]2[C@@H]3C(=O)O`, the Potency result in assay [1], in assay [2], in assay [3], in assay [4], in assay [5] and in assay [6] was “inactive” in each case. Further, in assay [7], the Potency result was “inactive”.

For `Cc1cc(-c2cc(O)ccc2Cl)cc2nnc(Nc3ccc(OCCN4CCCC4)cc3)nc12`, the figures for the Potency in assay [1] and in assay [5] were 2.9 µM (active) and 3.77 µM (active), respectively. The Potency entry in assay [2], in assay [3], in assay [4], in assay [6] and in assay [7] was “inactive” each time.

Regarding `C=C1C[C@]23C[C@H]1CC[C@H]2[C@@]12CC[C@H](O)[C@@](C)(C(=O)O1)[C@H]2[C@@H]3C(=O)O`, the Potency entry in assay [1], in assay [2], in assay [3], in assay [4], in assay [5] and in assay [6] was “inactive” each time. Besides, the Potency result in assay [7] is “inactive”.

For the compound `C=C(C)C1CCC2(C(=O)O)CCC3(C(=O)O)C(CCC4C5(C)CCC(O)C(C)(C(=O)O)C5CCC43C)C12` (stereo unspecified), the Potency entry in assay [1], in assay [2], in assay [3], in assay [4], in assay [5] and in assay [6] was “inactive” throughout. Further, in assay [7], the Potency result is “inactive”.

As for `CC/C=C/CC1=C(CCCCC(CCC(=O)O)OC(C)=O)CCC1=O` (stereo unspecified), in assay [1], the Potency was 12.7 µM (active). For the same compound, the Potency entry in assay [2], in assay [3], in assay [4], in assay [5], in assay [6] and in assay [7] was “inactive” each time.

Consider `CCn1c(=O)c(-c2ccn[nH]2)cc2c(C)nc(N)nc21`, for which the results for the Potency in assay [1], in assay [2] and in assay [3] were 1.18 µM (active), 4.09 µM (active) and 2.55 µM (active), respectively. Besides, the Potency result in assay [4], in assay [5], in assay [6] and in assay [7] was “inactive” in each case.

Turning to `COc1cc2occc2c(O[C@@H]2O[C@H](CO)[C@@H](O)[C@H](O)[C@H]2O)c1CCC(=O)O`, the Potency entry in assay [1], in assay [4], in assay [6] and in assay [7] was “inactive” in each case. Further, the figures for the Potency in assay [2], in assay [3] and in assay [5] were 11.1 µM (active), 11.1 µM (active) and 5.19 µM (active), respectively.

As for `Cc1cc(C(=O)N2Cc3cnn(C)c3Nc3ccccc32)ccc1CNC(=O)N1CCC[C@H]1C(=S)N1CCCN(C)CC1`, the Potency result in assay [1], in assay [2], in assay [3], in assay [4], in assay [5] and in assay [6] was “inactive” each time. In assay [7], the Potency entry was “inactive”.
